This passage reports z-score and composite z-score results from PubChem BioAssay.

The nature of experiment [1]: resazurin metabolic signal in HepG2 cells – cell-based, resazurin fluorescence, 24 h, PK04 Diversity Set, profiling panel (AID 1172). The note with it: HepG2 viability, higher = more signal. For orientation: Alamar Blue is a resazurin reagent that responds to reducing activity.
Experiment [2] can be described thus: budding yeast growth changes without added modifier – OD600, strain BY4716, 24 h, basal condition, primary screen (AID 1173). The note with it: S. cerevisiae BY4716 growth, OD600, 24 h; higher = more signal, called active from +8 up or from −8 down.
A short description of experiment [3]: viability profiling in MM1S myeloma cells – cell-based, resazurin fluorescence, basal, 24 h, PK04 Diversity Set, profiling panel (AID 1174).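 Further: MM1S multiple myeloma cell line.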 The note with it: higher = more signal, called active from +8 up or from −8 down.
Experiment [4] addresses Dihydroorotate dehydrogenase (quinone), mitochondrial (Plasmodium falciparum (isolate 3D7)) (UniProt Q08210). The experiment in a line: inhibition of P. falciparum DHODH – biochemical, C-terminal His tag, absorbance 600 nm, primary screen (AID 1175).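 Further: recombinant parasite enzyme with a five histidine tag at its C terminus.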 The note with it: PfDHODH enzyme, DCIP absorbance 600 nm; higher = more signal, called active from +8 up or from −8 down.
The nature of experiment [5]: inhibition of PAO1 biofilm formation – strain PAO1, LB-PBS medium, absorbance 600 nm, primary screen (AID 1176). The note with it: P. aeruginosa PAO1 growth/biofilm, A600, 12 h; higher = more signal.
The nature of experiment [6]: growth modulation of vineyard yeast isolate – strain RM11-1a, OD600, basal, 24 h, primary screen (AID 1177).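 Further: cultures grown under basal conditions with no added stressor.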 The note with it: S. cerevisiae RM11-1a growth, OD600, 24 h; higher = more signal, called active from +8 up or from −8 down.
Experiment [7] is described as follows: growth of efflux-deficient E. coli DRC39 – strain DRC39, OD650, 24 h, E. coli filamentation inducers, primary screen (AID 1178).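 Further: growth measured as culture turbidity by optical density at 650 nm.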 Conditions: E. coli DRC39 acrAB, higher = more signal, called active from +8 up or from −8 down.
A short description of experiment [8]: growth of efflux-deficient E. coli DRC39 – strain DRC39, OD650, 48 h, E. coli filamentation inducers, primary screen (AID 1179).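 Further: screen aims at cell division blockers that make cells filament.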 The note with it: E. coli DRC39 delta-acrAB growth, higher = more signal, called active from +8 up or from −8 down.
Experiment [9] in a line: viability profiling in RPMI8226 myeloma cells – cell-based, resazurin fluorescence, basal, 24 h, PK04 Diversity Set, profiling panel (AID 1180).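 Further: RPMI8826 multiple myeloma cell line at 5000 cells per well.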 The note with it: higher = more signal.
For experiment [10], the target named is E3 ubiquitin-protein ligase XIAP (Homo sapiens) (UniProt P98170). Nature of the experiment: small molecules binding XIAP protein – biophysical, small-molecule microarray, fluorescence 635 nm, primary screen (AID 1181).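 Further: score merges 667 nm emission and signal to noise over triplicate slides.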 Conditions: higher = more signal.
In experiment [11] the test system is XIP peptide (Xip251-270) binding. Nature of the experiment: XIP fragment 251-270 binding compounds – biochemical, small-molecule microarray, fluorescence 635/667 nm, 0.1 µg/mL protein, primary screen (AID 1182). Conditions: fluorescent protein binding, 635 nm, higher = more signal, called active from +8 up or from −8 down.
For a further experiment, the system named is XIP peptide (Xip251-270). The experiment in a line: compounds binding XIP fragment 251-270 – biochemical, small-molecule microarray, fluorescence 635/667 nm, 0.5 µg/mL protein, primary screen (AID 1183). Conditions: fluorescence 635 nm, higher = more signal.
Experiment [12] in a line: blood-stage malaria parasite viability loss – strain 3D7, DAPI fluorescence, 100 nL, primary screen (AID 1184).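 Further: parasites grown inside human red blood cells in medium with human serum.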 The note with it: P. falciparum 3D7 growth, 3 d, higher = more signal.
The target in experiment [13] is Homeobox protein Hox-A13 (Mus musculus) (UniProt Q62424). The experiment in a line: disruptors of Hoxa13 oligonucleotide interaction – biochemical, fluorescence polarization, labeled oligonucleotide, primary screen (AID 1185). Conditions: Hoxa13:DNA binding, 15 min, higher = more signal, called active from +8 up or from −8 down. In general terms: Fluorescence polarisation rises when a labelled molecule tumbles more slowly, as on binding a larger partner.

A short description of experiment [14]: blockers of DNA damage checkpoint Chk1 activation – imaging, HeLa, hydroxyurea, phospho-Chk1 antibody, percent positive cells, primary screen (AID 1186). Conditions: hydroxyurea-induced phospho-Chk1 immunofluorescence imaging, higher = more signal.
Experiment [15] is described as follows: blockers of DNA damage checkpoint Chk1 activation – imaging, HeLa, hydroxyurea, phospho-Chk1 nuclear intensity, primary screen (AID 1187). The note with it: hydroxyurea-induced phospho-Chk1 immunofluorescence imaging, higher = more signal.

Calls of active or inactive are those of the source. Unless noted, how the calls were made is not given here.

Chain of Homeobox protein Hox-A13 (Mus musculus) (Q62424 whole entry, looked up): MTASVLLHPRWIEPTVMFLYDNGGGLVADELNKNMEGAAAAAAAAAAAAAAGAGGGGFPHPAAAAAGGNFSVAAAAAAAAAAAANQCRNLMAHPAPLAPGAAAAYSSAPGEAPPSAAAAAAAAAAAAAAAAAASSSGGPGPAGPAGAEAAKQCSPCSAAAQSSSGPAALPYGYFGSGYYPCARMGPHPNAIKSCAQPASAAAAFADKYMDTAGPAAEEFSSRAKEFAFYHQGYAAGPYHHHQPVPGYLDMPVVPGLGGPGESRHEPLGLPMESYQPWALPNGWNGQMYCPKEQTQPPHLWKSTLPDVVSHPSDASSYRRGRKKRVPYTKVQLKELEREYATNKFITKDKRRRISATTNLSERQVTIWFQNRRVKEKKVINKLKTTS
Chain of E3 ubiquitin-protein ligase XIAP (Homo sapiens) (P98170 whole entry, looked up, the tested form may be a part): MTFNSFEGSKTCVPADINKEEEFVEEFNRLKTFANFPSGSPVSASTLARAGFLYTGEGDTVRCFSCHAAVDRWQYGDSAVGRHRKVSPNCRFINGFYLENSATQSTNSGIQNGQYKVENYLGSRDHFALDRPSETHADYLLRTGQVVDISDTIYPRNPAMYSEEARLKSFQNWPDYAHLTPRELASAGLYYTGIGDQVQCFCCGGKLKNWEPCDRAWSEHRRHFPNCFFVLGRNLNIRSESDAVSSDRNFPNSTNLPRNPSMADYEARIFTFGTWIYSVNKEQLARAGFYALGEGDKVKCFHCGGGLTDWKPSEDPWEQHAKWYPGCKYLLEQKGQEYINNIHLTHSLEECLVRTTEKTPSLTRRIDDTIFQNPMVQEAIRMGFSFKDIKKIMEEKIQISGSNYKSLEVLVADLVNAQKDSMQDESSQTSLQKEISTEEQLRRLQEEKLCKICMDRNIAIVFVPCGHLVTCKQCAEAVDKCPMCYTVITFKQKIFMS
Chain of Dihydroorotate dehydrogenase (quinone), mitochondrial (Plasmodium falciparum (isolate 3D7)) (Q08210 whole entry, looked up): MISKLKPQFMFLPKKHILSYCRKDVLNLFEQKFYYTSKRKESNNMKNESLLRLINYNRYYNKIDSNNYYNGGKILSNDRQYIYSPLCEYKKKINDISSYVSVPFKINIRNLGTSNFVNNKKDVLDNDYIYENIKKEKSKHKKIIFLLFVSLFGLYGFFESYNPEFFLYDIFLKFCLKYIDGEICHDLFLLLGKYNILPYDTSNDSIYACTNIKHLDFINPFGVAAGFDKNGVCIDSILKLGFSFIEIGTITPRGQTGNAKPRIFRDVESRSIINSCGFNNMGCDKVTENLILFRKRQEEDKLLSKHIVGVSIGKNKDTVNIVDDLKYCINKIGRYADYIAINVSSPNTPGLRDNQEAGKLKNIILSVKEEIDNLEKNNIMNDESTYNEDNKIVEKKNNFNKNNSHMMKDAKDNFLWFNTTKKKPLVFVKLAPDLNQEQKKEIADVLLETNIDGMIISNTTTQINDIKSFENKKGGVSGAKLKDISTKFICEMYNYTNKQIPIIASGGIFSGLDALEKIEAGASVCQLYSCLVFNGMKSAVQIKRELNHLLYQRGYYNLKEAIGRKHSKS

As to `CC(C)=CCCC=C(C)C(O)C1C=CC2C(=O)N(c3ccccc3)C(=O)C2N1Nc1ccc(C#N)cc1` (stereo not given), the z-score in experiment [1] was -1.53; in experiment [2], -0.101 (inactive); in [3], -1.79 (inactive); in [5], 1.36 (inactive); in experiment [6], -1.63 (inactive); in experiment [7] it was -0.0959 (inactive). Also, the z-score is 0.65 (inactive) in experiment [8]; -2.19 in experiment [9]; 0.221 in experiment [12]; 0.884 (inactive) in [13]; -0.0269 (inactive) in experiment [14]; -0.294 (inactive) in experiment [15]. Besides, the composite z-score was -1.49 (inactive) in experiment [4], 0.146 in [10], 1.1 (inactive) in experiment [11] and 0.621 in the experiment on XIP peptide (Xip251-270).
Consider `C=C(CCCC)C(=O)CC[C@H](OC(=O)c1ccccc1-c1ccccc1C(=O)O)c1ccc(OCCO)cc1`, for which the z-score in [1] was 0.359; in experiment [2], -1.6 (inactive); in experiment [3], -0.429 (inactive); in [5], 0.203 (inactive); in [6], 0.152 (inactive); in experiment [7] it was 0.373 (inactive). Besides, the z-score is -0.636 (inactive) in [8]; 0.147 in [9]; -3.08 in experiment [12]; -6.36 (inactive) in [13]; 0.0505 (inactive) in [14]; -0.0839 (inactive) in experiment [15]. For the same molecule, the composite z-score is -1.03 (inactive) in experiment [4], 0.0652 in experiment [10], 2.21 (inactive) in experiment [11] and 0.546 with XIP peptide (Xip251-270).
On to `C=CCC(OC(C)=O)[C@@H]1[C@@H](N(Cc2ccc(-c3ccccc3)cc2)C(=O)c2cccc3ccccc23)c2cc(OCCCO)ccc2N1C(=O)Cc1ccc(OC)cc1` (stereo not given in full), for which the z-score in [1] was -0.533; in experiment [2], 0.186 (inactive); in [3], -0.572 (inactive); in [5], -0.121 (inactive); in experiment [6] it was -0.788 (inactive); in [7], -0.0251 (inactive). In addition, the z-score was -0.288 (inactive) in [8]; -0.505 in [9]; -1.38 in experiment [12]; -1.88 (inactive) in [13]; -0.066 (inactive) in experiment [14]; 0.0017 (inactive) in experiment [15]. For the same molecule, the composite z-score was -0.0892 (inactive) in experiment [4], -0.264 in experiment [10], 0.15 (inactive) in [11] and -0.686 with XIP peptide (Xip251-270).
For `O=C(NCc1ccc(F)cc1)[C@H]1C[C@H]2C(=O)N3CCC[C@H]3C(=O)N2[C@H]1c1ccc(O)cc1`, the z-score in [1] is -0.388; in [2] it was -0.542 (inactive); in experiment [3] it was 0.698 (inactive); in [5], 2.39 (inactive); in [6] it was -0.795 (inactive); in experiment [7], 0.639 (inactive). Also, the z-score is -0.545 (inactive) in experiment [8]; 0.379 in experiment [9]; -1.21 in experiment [12]; 1.55 (inactive) in experiment [13]; -0.717 (inactive) in experiment [14]; -0.415 (inactive) in experiment [15]. Moreover, the composite z-score was -1.47 (inactive) in experiment [4], 0.33 in [10], -0.0173 (inactive) in experiment [11] and 0.702 in the experiment with XIP peptide (Xip251-270).
With `CC(C)NC(=O)[C@@H]1c2ccccc2C(=O)N(Cc2ccc(OC(F)(F)F)cc2)[C@H]1c1ccc(CO)cc1`, the z-score was -1.14 in experiment [1]; 0.924 (inactive) in [2]; 0.155 (inactive) in experiment [3]; 0.627 (inactive) in experiment [5]; 0.91 (inactive) in experiment [6]; -0.386 (inactive) in experiment [7]. Further, the z-score in [8] is -0.664 (inactive); in experiment [9], 0.808; in [12], -1.58; in experiment [13], -3.72 (inactive); in experiment [14], 0.244 (inactive); in experiment [15], 0.137 (inactive). Besides, the composite z-score in experiment [4] is -4.48 (inactive); in [10] it was -0.16; in [11] it was -0.514 (inactive); with XIP peptide (Xip251-270), 0.72.
For the molecule `O=C1O[C@H](c2ccccc2)[C@H](c2ccccc2)N2[C@H]1[C@@H](C(=O)N1CCN(c3ncccn3)CC1)[C@]1(C(=O)Nc3ccc(C#CCCO)cc31)[C@H]2c1ccc(O)cc1`, the z-score in [1] is 0.0071; in experiment [2], 0.298 (inactive); in experiment [3], 0.34 (inactive); in experiment [5], 0.462 (inactive); in experiment [6], 0.254 (inactive); in experiment [7] it was -0.386 (inactive). For the same molecule, the z-score in experiment [8] was -0.395 (inactive); in experiment [9] it was 0.186; in [12], -0.707; in experiment [13], -2.81 (inactive); in experiment [14], -0.114 (inactive); in [15], -0.212 (inactive). The composite z-score in experiment [4] is 0.438 (inactive); in experiment [10], -0.088; in [11], -0.224 (inactive); in the experiment on XIP peptide (Xip251-270), 0.726.
In the case of `C=C(CCCC)/C(=C/C[C@H](OC(=O)c1ccncc1)c1ccc(OCCO)cc1)c1cnc2ccccc2c1`, the z-score was 1.08 in experiment [1]; -1.28 (inactive) in [2]; -0.0114 (inactive) in [3]; 0.391 (inactive) in experiment [5]; 0.51 (inactive) in [6]; 0.709 (inactive) in experiment [7]. Besides, the z-score is 0.258 (inactive) in experiment [8]; 1.04 in experiment [9]; -2.94 in [12]; -2.83 (inactive) in [13]; -0.658 (inactive) in [14]; -0.869 (inactive) in [15]. For the same molecule, the composite z-score in experiment [4] was -2.89 (inactive); in [10], -0.122; in experiment [11], 1.51 (inactive); in the experiment with XIP peptide (Xip251-270), 0.754.
For `CCCCCCc1nc(Cc2cc(OC)c(OC)c(OC)c2)cc2c1[Si](C(C)C)(C(C)C)O[C@H]2c1ccccc1`, the z-score is 0.915 in experiment [1]; 1.12 (inactive) in [2]; -0.111 (inactive) in experiment [3]; 0.374 (inactive) in [5]; 0.202 (inactive) in [6]; -0.373 (inactive) in experiment [7]. Besides, the z-score in experiment [8] was -0.585 (inactive); in [9] it was -0.83; in experiment [12] it was -2.34; in experiment [13] it was -3.15 (inactive); in [14], 0.252 (inactive); in [15], -0.409 (inactive). Also, the composite z-score was 0.364 (inactive) in [4], -0.491 in [10], -0.0565 (inactive) in [11] and 0.103 with XIP peptide (Xip251-270).
With `Cc1ccc(S[C@]2(C(=O)NCCCN(C)C)CC(=O)N(Cc3ccccc3C(F)(F)F)[C@@H]2c2ccc(CO)cc2I)cc1`, the z-score in experiment [1] was 0.0689; in experiment [2] it was -4.57 (inactive); in experiment [3], -3.16 (inactive); in experiment [5], -0.0065 (inactive); in experiment [6] it was -1.55 (inactive); in experiment [7], -0.108 (inactive). The z-score in experiment [8] is -0.65 (inactive); in [9], -1.42; in experiment [12], 0.306; in experiment [13] it was -2.71 (inactive); in experiment [14], 0.0909 (inactive); in [15] it was 0.675 (inactive). Further, the composite z-score in [4] is -0.168 (inactive); in experiment [10], 0.191; in [11], 0.223 (inactive); with XIP peptide (Xip251-270), 0.82.
Take `CN1C(=O)[C@@H]2[C@@H](CC(COc3ccccc3)=C3[C@@H](CCc4ccccc4)OB(O)C[C@@H]32)C1=O`: the z-score was -0.418 in experiment [1]; -1.87 (inactive) in experiment [2]; -0.675 (inactive) in experiment [3]; 0.2 (inactive) in [5]; -0.0646 (inactive) in experiment [6]; 0.0204 (inactive) in experiment [7]. The z-score in experiment [8] is -0.0443 (inactive); in [9], -0.861; in experiment [12], 1.52; in [13], -6.67 (inactive); in [14], 0.556 (inactive); in experiment [15], 0.768 (inactive). For the same molecule, the composite z-score in experiment [4] is -0.399 (inactive); in [10] it was -0.02; in experiment [11] it was 0.106 (inactive); in the experiment with XIP peptide (Xip251-270), 0.774.
